Results from PubChem BioAssay AID1159580 (chemical genetic matrix, 2015).
The whole screen tested about 5,500 compounds, of which about 2,000 (36%) were called active. Another 18% or so got no clear call; they are omitted. Rule as the data show it: active = normalized growth mostly below about 0.91 (no sharp cut-off); inconclusive = no clear call, values can overlap the other calls; inactive = mostly above about 0.92. Some of the results follow.

Experiment: chemical genetic growth profiling, strain panel (AID 1159580);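 also: tested at 20 µM; growth read once vehicle control cultures reached saturation at 30 °C; 1 = growth at the plate median or of vehicle wells; lower values mean less growth of the strain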
Conditions: S. cerevisiae deletion strains, growth OD

Measured: normalized growth

CN1CCC23CCCC[C@H]2C1Cc1ccc(O)cc13 (stereo partly drawn)
inactive: locus YAL040C, strain CLN3, stronger effect = lower value 1.01 | locus YCL061C, strain MRC1 (second series), stronger effect = lower value 1 | locus YDR363W, strain ESC2, stronger effect = lower value 1.03 | locus YER002W, strain NOP16, stronger effect = lower value 0.998 | locus YGR229C, strain SMI1, stronger effect = lower value 1.04 | locus YJR075W, strain HOC1, stronger effect = lower value 1.01 | locus YNL153C, strain GIM3, stronger effect = lower value 1.02 | locus YNL175C, strain NOP13, stronger effect = lower value 1.01 | locus YNL197C, strain WHI3, stronger effect = lower value 1.05 | locus YNL224C, strain SQS1, stronger effect = lower value 1.01 | locus YNL322C, strain KRE1, stronger effect = lower value 1.02 | locus YOR083W, strain WHI5 (second series), stronger effect = lower value 0.989 | locus YPL055C, strain LGE1, stronger effect = lower value 0.998
